Measurements from PubChem BioAssay (NCATS).
Records with an inconclusive call do not appear. Unmarked numbers belong to inactive results. Calls of active or inactive are those of the source. Calls come from the whole dose curve; as a rule, active = well fitted inhibition curve with a large enough effect; inconclusive = small, poorly fitted or top-dose-only effect; inactive = flat fitted curve, though single readings scatter.

Tested on: JCK
Test: qHTS profiling for inhibitors of Plasmodium falciparum proliferation (AID 504749); note: nearly all actives have a fitted effect of over 60% in size;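 for activity, negative = inhibition: 0% = DMSO vehicle and full inhibition = artemisinin control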
Conditions: P. falciparum in erythrocytes, SYBR Green DNA, 72 h; series mostly up to 28.7 µM; activity, negative = inhibition: at the top concentration
Method in brief: (§1)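 SYBR Green fluorescence (ex 485 nm, em 535 nm) reports parasite DNA after 72 h compound exposure of infected red cells at 0.3% parasitemia, 2.5% hematocrit; signal normalized to 0.29 uM artemisinin and vehicle wells.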
Potency is the fitted concentration of half-maximal effect.

| SMILES | activity, negative = inhibition [%] |
| --- | --- |
| CN1C2CCC1CC(OC(c1ccccc1)c1ccccc1)C2 (stereo not given) | -21.3 |
| CCCCCCCCCCCCCCCCCCOC[C@H](COP(=O)([O-])OCC[N+](C)(C)C)OC | 7.54 |
| CCCCCCCCCCCCCCC[C@H](O)[C@H](N)CO | 0.948 |
| CC(C)NC[C@H](O)COc1ccc(CC(N)=O)cc1 | 7.32 |
| CC(O)C(O)[C@H]1CNc2nc(N)[nH]c(=O)c2N1 (stereo not given in full) | 12.4 |

Tested on: N140
Test: as above
Conditions: P. falciparum in erythrocytes, SYBR Green DNA, 72 h; series mostly up to 28.7 µM; activity, negative = inhibition: at the top concentration
Method in brief: as §1

| SMILES | Potency | activity, negative = inhibition [%] |
| --- | --- | --- |
| c1ccc(C2CN3CCSC3=N2)cc1 (stereo not given) | 3.98 µM (active) | – |
| CN1C2CCC1CC(OC(c1ccccc1)c1ccccc1)C2 (stereo not given) | – | -22.5 |
| CCCCCCCCCCCCCCCCCCOC[C@H](COP(=O)([O-])OCC[N+](C)(C)C)OC | – | 13.9 |
| CCCCCCCCCCCCCCC[C@H](O)[C@H](N)CO | – | 15.9 |
| CC(C)NC[C@H](O)COc1ccc(CC(N)=O)cc1 | – | 15.4 |
| CC(O)C(O)[C@H]1CNc2nc(N)[nH]c(=O)c2N1 (stereo not given in full) | – | 16.6 |

Tested on: P93_24
Test: as above
Conditions: P. falciparum in erythrocytes, SYBR Green DNA, 72 h; series mostly up to 28.7 µM; activity, negative = inhibition: at the top concentration
Method in brief: as §1

| SMILES | Potency | activity, negative = inhibition [%] |
| --- | --- | --- |
| c1ccc(C2CN3CCSC3=N2)cc1 (stereo not given) | 2.82 µM (active) | – |
| CCCCCCCCCCCCCCCCCCOC[C@H](COP(=O)([O-])OCC[N+](C)(C)C)OC | – | -1.64 |
| CCCCCCCCCCCCCCC[C@H](O)[C@H](N)CO | – | 9.77 |
| CC(O)C(O)[C@H]1CNc2nc(N)[nH]c(=O)c2N1 (stereo not given in full) | – | 7.29 |

Tested on: P94_40
Test: as above
Conditions: P. falciparum in erythrocytes, SYBR Green DNA, 72 h; series mostly up to 28.7 µM; activity, negative = inhibition: at the top concentration
Method in brief: as §1

| SMILES | Potency | activity, negative = inhibition [%] |
| --- | --- | --- |
| c1ccc(C2CN3CCSC3=N2)cc1 (stereo not given) | 3.55 µM (active) | – |
| CCCCCCCCCCCCCCCCCCOC[C@H](COP(=O)([O-])OCC[N+](C)(C)C)OC | – | 7.99 |
| CCCCCCCCCCCCCCC[C@H](O)[C@H](N)CO | – | 3.52 |
| CC(C)NC[C@H](O)COc1ccc(CC(N)=O)cc1 | – | 4.21 |
| CC(O)C(O)[C@H]1CNc2nc(N)[nH]c(=O)c2N1 (stereo not given in full) | – | 2.92 |

Tested on: PAD
Test: as above
Conditions: P. falciparum in erythrocytes, SYBR Green DNA, 72 h; series mostly up to 28.7 µM; activity, negative = inhibition: at the top concentration
Method in brief: as §1

| SMILES | Potency | activity, negative = inhibition [%] |
| --- | --- | --- |
| c1ccc(C2CN3CCSC3=N2)cc1 (stereo not given) | 7.94 µM (active) | – |
| CCCCCCCCCCCCCCCCCCOC[C@H](COP(=O)([O-])OCC[N+](C)(C)C)OC | – | 8.34 |
| CCCCCCCCCCCCCCC[C@H](O)[C@H](N)CO | – | 3.31 |
| CC(C)NC[C@H](O)COc1ccc(CC(N)=O)cc1 | – | 8.11 |
| CC(O)C(O)[C@H]1CNc2nc(N)[nH]c(=O)c2N1 (stereo not given in full) | – | 13 |

Tested on: PC15
Test: as above
Conditions: P. falciparum in erythrocytes, SYBR Green DNA, 72 h; series mostly up to 28.7 µM; activity, negative = inhibition: at the top concentration
Method in brief: as §1

| SMILES | Potency | activity, negative = inhibition [%] |
| --- | --- | --- |
| c1ccc(C2CN3CCSC3=N2)cc1 (stereo not given) | 2.82 µM (active) | – |
| CCCCCCCCCCCCCCCCCCOC[C@H](COP(=O)([O-])OCC[N+](C)(C)C)OC | – | 1.62 |
| CCCCCCCCCCCCCCC[C@H](O)[C@H](N)CO | – | 0.832 |
| CC(C)NC[C@H](O)COc1ccc(CC(N)=O)cc1 | – | 10.3 |
| CC(O)C(O)[C@H]1CNc2nc(N)[nH]c(=O)c2N1 (stereo not given in full) | – | 7.52 |

Tested on: PC26
Test: as above
Conditions: P. falciparum in erythrocytes, SYBR Green DNA, 72 h; series mostly up to 28.7 µM; activity, negative = inhibition: at the top concentration
Method in brief: as §1

| SMILES | Potency | activity, negative = inhibition [%] |
| --- | --- | --- |
| c1ccc(C2CN3CCSC3=N2)cc1 (stereo not given) | 15.1 µM (active) | – |
| CCCCCCCCCCCCCCC[C@H](O)[C@H](N)CO | – | 12.6 |
| CC(C)NC[C@H](O)COc1ccc(CC(N)=O)cc1 | – | 2.31 |
| CC(O)C(O)[C@H]1CNc2nc(N)[nH]c(=O)c2N1 (stereo not given in full) | – | 0.749 |

Tested on: PC49
Test: as above
Conditions: P. falciparum in erythrocytes, SYBR Green DNA, 72 h; series mostly up to 28.7 µM; activity, negative = inhibition: at the top concentration
Method in brief: as §1

| SMILES | Potency | activity, negative = inhibition [%] |
| --- | --- | --- |
| CN1C2CCC1CC(OC(c1ccccc1)c1ccccc1)C2 (stereo not given) | 2 µM (active) | – |
| CCCCCCCCCCCCCCCCCCOC[C@H](COP(=O)([O-])OCC[N+](C)(C)C)OC | – | 4.79 |
| CCCCCCCCCCCCCCC[C@H](O)[C@H](N)CO | – | 10.4 |
| CC(C)NC[C@H](O)COc1ccc(CC(N)=O)cc1 | – | 11.2 |
| CC(O)C(O)[C@H]1CNc2nc(N)[nH]c(=O)c2N1 (stereo not given in full) | – | 2.23 |

Tested on: SC27B
Test: as above
Conditions: P. falciparum in erythrocytes, SYBR Green DNA, 72 h; series mostly up to 28.7 µM; activity, negative = inhibition: at the top concentration
Method in brief: as §1

| SMILES | Potency | activity, negative = inhibition [%] |
| --- | --- | --- |
| c1ccc(C2CN3CCSC3=N2)cc1 (stereo not given) | 10 µM (active) | – |
| CN1C2CCC1CC(OC(c1ccccc1)c1ccccc1)C2 (stereo not given) | – | -22.8 |
| CCCCCCCCCCCCCCCCCCOC[C@H](COP(=O)([O-])OCC[N+](C)(C)C)OC | – | 9.16 |
| CCCCCCCCCCCCCCC[C@H](O)[C@H](N)CO | – | 13.3 |
| CC(C)NC[C@H](O)COc1ccc(CC(N)=O)cc1 | – | 0.216 |
| CC(O)C(O)[C@H]1CNc2nc(N)[nH]c(=O)c2N1 (stereo not given in full) | – | 3.93 |

Tested on: TAB109
Test: as above
Conditions: P. falciparum in erythrocytes, SYBR Green DNA, 72 h; series mostly up to 28.7 µM; activity, negative = inhibition: at the top concentration
Method in brief: as §1

| SMILES | Potency | activity, negative = inhibition [%] |
| --- | --- | --- |
| c1ccc(C2CN3CCSC3=N2)cc1 (stereo not given) | 4.47 µM (active) | – |
| CCCCCCCCCCCCCCCCCCOC[C@H](COP(=O)([O-])OCC[N+](C)(C)C)OC | – | 9.93 |
| CCCCCCCCCCCCCCC[C@H](O)[C@H](N)CO | – | 9.51 |
| CC(C)NC[C@H](O)COc1ccc(CC(N)=O)cc1 | – | 5.18 |
| CC(O)C(O)[C@H]1CNc2nc(N)[nH]c(=O)c2N1 (stereo not given in full) | – | -1.03 |
